As usually defined, the Inhibition is the percentage by which the read-out fell short of the control. Lower therefore signals little suppression.

Type in all cases: functional
The test system of experiment [1] is Plasmodium falciparum. The experiment is described as follows: GSK_TCMDC: Inhibition of Plasmodium falciparum 3D7 in whole red blood cells, using parasite LDH activity as an index of growth. Test compounds present at 2uM.
Experiment [2] has as its system Plasmodium falciparum. The experiment is described as follows: GSK_TCMDC: Inhibition of Plasmodium falciparum Dd2 in whole red blood cells, using parasite LDH activity as an index of growth. Test compounds present at 2uM.
For a further experiment, the system named is HepG2. The experiment is described as follows: GSK_TCMDC: Percent inhibition of human HepG2 cell line. Test compounds present at 10uM.

On to `Cl.N#Cc1ccc(C2CCN(CC[C@H](N)Cc3ccc(Cl)s3)CC2)cc1`, for which the Inhibition in the experiment with Plasmodium falciparum [1] worked out at 92%; in the experiment with Plasmodium falciparum [2], 30%; with HepG2, 31%.
For the molecule `CCC(CC)NCc1c(O)ccc2c(CNC(CC)CC)c(O)ccc12.Cl`, the Inhibition is 100% in the experiment on Plasmodium falciparum [1], 94% with Plasmodium falciparum [2] and 4% in the experiment on HepG2.
Turning to `Cc1cc(N[C@@H](Cc2ccccc2)C(=O)NCCCOC(C)C)nc(NCCc2ccc(F)cc2)n1.O=C(O)C(F)(F)F`, the Inhibition in the experiment on Plasmodium falciparum [1] was determined as 100%; in the experiment on Plasmodium falciparum [2], 36%; in the experiment with HepG2, 15%.
Take `Br.CC1(C)NC(N)=NC(=N)N1OCCOc1ccc(Cc2ccccc2)cc1`: the Inhibition worked out at 94% with Plasmodium falciparum [1], 26% in the experiment on Plasmodium falciparum [2] and 62% with HepG2.
For `Cc1nccn1Cc1cc(C(C)(C)C)c(O)c(C(C)(C)C)c1`, the Inhibition in the experiment with Plasmodium falciparum [1] was found to be 99%; in the experiment with Plasmodium falciparum [2], 0%; with HepG2 it was 8%.
Consider `CCCCCCCCCn1c(NCc2cc(Cl)ccc2O)nc2ccccc21`, for which the figures for the Inhibition with Plasmodium falciparum [1], in the experiment with Plasmodium falciparum [2] and in the experiment with HepG2 were 97%, 92% and 13%, respectively.
Turning to `Cc1cc(Nc2cccc(C(F)(F)F)c2)nc(N)n1`, the Inhibition is 98% with Plasmodium falciparum [1], 24% with Plasmodium falciparum [2] and 5% in the experiment on HepG2.
Consider `CCn1cc(CN2C(=O)C(c3ccccc3)(c3ccccc3)N=C2N)cn1.O=CO`, for which the Inhibition in the experiment on Plasmodium falciparum [1] amounted to 95%; with Plasmodium falciparum [2], 60%; with HepG2, 7%.
In the case of `O=C(/C=C/c1ccc(Cl)c(Cl)c1)NCCCCCCN1CCCN(C(=O)Nc2cccc(Cl)c2)CC1`, the results for the Inhibition in the experiment on Plasmodium falciparum [1], in the experiment on Plasmodium falciparum [2] and with HepG2 were 94%, 2% and 26%, respectively.
In the case of `O=C(Nc1ccccc1)Nc1ccc(-n2ccc(C(F)(F)F)n2)cc1`, the results for the Inhibition in the experiment with Plasmodium falciparum [1], in the experiment with Plasmodium falciparum [2] and in the experiment with HepG2 were 95%, 85% and 15%, respectively.
Regarding `Cc1cc(N[C@@H](CC(C)C)C(=O)Nc2ccccc2)nc(NCCc2ccccc2)n1.O=C(O)C(F)(F)F`, the results for the Inhibition with Plasmodium falciparum [1], in the experiment with Plasmodium falciparum [2] and with HepG2 were 100%, 87% and 0%, respectively.

Source of the values: ChEMBL document CHEMBL1157539, “Thousands of chemical starting points for antimalarial lead identification” (Nature, 2010).
